Rows were chosen to be rich in hits. Some 2.4% of all compounds tested hit in one or more screens of this group.
Cruzain inh Det: blocks cruzain activity in presence of Triton detergent; purified cruzain, Z-FR-AMC fluorescence, 0.01% Triton; Potency, µM, without a hit: max response, negative = inhibition, hits mostly inhibitors; 0.43% of 200,000 active; P25779;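 also: plate controls were neutral wells for no effect and buffer without enzyme for full effect; nearly all actives have a fitted effect of over 40% in size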
Target sequence (P25779 123-467 limits assumed): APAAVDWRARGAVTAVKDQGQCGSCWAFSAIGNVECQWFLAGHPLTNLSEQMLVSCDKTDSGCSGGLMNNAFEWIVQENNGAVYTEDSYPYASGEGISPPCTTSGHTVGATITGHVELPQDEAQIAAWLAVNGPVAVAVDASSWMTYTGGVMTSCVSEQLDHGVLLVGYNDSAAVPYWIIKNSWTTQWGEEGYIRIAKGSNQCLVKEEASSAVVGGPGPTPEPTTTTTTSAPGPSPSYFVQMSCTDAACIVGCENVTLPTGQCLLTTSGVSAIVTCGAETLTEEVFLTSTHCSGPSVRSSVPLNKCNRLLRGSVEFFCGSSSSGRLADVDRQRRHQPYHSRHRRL
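Detergent-containing run (0.01% Triton X-100) in acetate buffer pH 5.5 with 5 mM DTT: enzyme at 1.5 nM final, 15 min compound preincubation at room temperature, then 2 uM Z-FR-AMC substrate. Activity taken as 60 s fluorescence increase at 360/450 nm.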
Cruzain inh noDet: cruzain (T. cruzi) inhibition without detergent; P25779; purified cruzain, Z-FR-AMC fluorescence, no detergent; Potency, µM, for the others: max response, negative = inhibition, most hits filed as inhibitors; 2.3% of 200,000 active;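 also: plate controls were enzyme without inhibitor for no effect and buffer without enzyme for full effect; nearly all actives have a fitted effect of over 40% in size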
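Detergent-free condition (0.00005% Triton X-100) in acetate buffer pH 5.5 with DTT. 1.5 nM enzyme and compound were pre-mixed 15 min, then 2 uM Z-FR-AMC substrate added; reaction progress from fluorescence change between first and third reads (60 s).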
Papain inh: counter-screen for cruzain inhibitors: papain inhibition; shares compounds with Cruzain inh Det; purified papain, Z-FR-AMC fluorescence cleavage; Potency, µM, inactives show max response, negative = inhibition, hits mostly inhibitors; 41% of 410 active; AID 2161;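 also: 0% = no-compound wells and -100% = no-enzyme wells; nearly all actives have a fitted effect of over 35% in size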
Target sequence (P00784 whole entry, looked up): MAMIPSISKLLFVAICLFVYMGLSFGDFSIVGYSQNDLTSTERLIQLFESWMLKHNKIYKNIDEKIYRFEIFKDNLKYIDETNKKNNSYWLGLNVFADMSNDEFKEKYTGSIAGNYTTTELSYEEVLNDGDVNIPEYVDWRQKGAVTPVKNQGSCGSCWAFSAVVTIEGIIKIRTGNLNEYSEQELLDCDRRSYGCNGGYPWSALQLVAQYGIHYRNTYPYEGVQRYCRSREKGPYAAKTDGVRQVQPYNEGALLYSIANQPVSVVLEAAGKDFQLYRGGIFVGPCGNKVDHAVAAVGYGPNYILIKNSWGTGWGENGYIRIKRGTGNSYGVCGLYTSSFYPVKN
Starred values were filed as active, the others as inactive; ? = inconclusive; / = no result shown. Calls follow the shape of the dose curve; as a rule, active = well fitted curve in the direction sought with a large enough effect; inconclusive = small, poorly fitted or top-dose-only effect, or another doubt; inactive = no such curve, though single readings can be large; an effect the other way counts as inactive or inconclusive. Potency is read from the fitted curve at half-maximal effect.

SMILES	Cruzain inh Det	Cruzain inh noDet	Papain inh
O=C(Nc1ccccc1)c1ccc(-n2nncc2-c2ccccc2)cc1	/	/	1.5%
CC(=O)N1CCN(c2ccc(NC(=O)c3ccc(N4CCCC4)c([N+](=O)[O-])c3)cc2Cl)CC1	1.2%	12.6%	/
CCCN(CCC)CCNC(=O)C1CCN(c2nc3ccc(CC)cc3s2)CC1	-1.2%	25.6%	/
CCCCNC(=O)c1ccc2nc(-c3ccco3)c(-c3ccco3)nc2c1	14.1µM*	15.8µM*	15.8µM*
COc1ccc(CCNC(=O)C(=O)NCC(c2cccs2)S(=O)(=O)c2ccc(F)cc2)cc1 (stereo not given)	-2.7%	-9.3%	/
CC(C)OC(=O)c1c(N)n(Cc2ccco2)c2nc3ccccc3nc12	11.2µM*	12.6µM*	-2.2%
COc1ccc2[nH]c3c(c2c1)CCNC3=O	-3.0%	-2.7%	/
N=c1c(C(=O)NCc2ccc(F)cc2)cc2c(=O)n3ccccc3nc2n1CC1CCCO1 (stereo not given)	31.6µM*	?	15.8µM*
COc1ccc(C(=O)C2C3C4COC(O4)C(=O)C3C3C=Cc4ccccc4N32)c(OC)c1 (stereo not given)	-13.7%	-19.8%	/
COC(=O)c1c(NC(=O)COc2ccccc2Cl)sc2c1CCC(C(C)(C)C)C2 (stereo not given)	3.4%	-7.4%	/
Cc1nc2c(=O)n(C)c(=O)nc-2n(C)n1	1µM*	0.501µM*	-1.2%
CC1=Nc2cc(C(=O)NC3CCCC3)ccc2Sc2ccc(Br)cc21	-3.3%	?	/
CCN(Cc1ccccc1)C(=O)Cn1c(=O)n(-c2ccc(Cl)cc2)c(=O)c2c(C)c(C)sc21	0.1%	7.2%	/
O=C(Nc1nc(-c2ccccc2)cs1)C1CCCCN1S(=O)(=O)c1ccccc1 (stereo not given)	-11.0%	?	/
Cc1ccc(-n2ncc3c(=O)n(Cc4cccc(Cl)c4)cnc32)cc1C	0.0%	14.9%	/
COC(=O)c1cccc(C23CC4(C2)[C@H](CN(Cc2cccnc2)[C@@H]4c2ccccc2)C3c2ccc(Cl)nc2)c1 (stereo not given in full)	0.2%	-1.4%	/
COc1ccccc1NC(=O)NCc1ccc2c(c1)OCO2	1.7%	3.7%	/
O=C(NCCCO)c1ccc2nc(-c3ccco3)c(-c3ccco3)nc2c1	/	/	28.2µM*
COCC(C)NC(=O)Cn1c(SCc2ccccc2)nc2ccccc21 (stereo not given)	/	/	-7.8%
O=C(Cn1c2ccccc2c(=O)c2ccccc21)Nc1cccc(F)c1	0.794µM*	-27.8%	-3.8%
Cn1nc(-c2ccncc2)nc2c(=O)n(C)c(=O)nc1-2	/	/	-6.5%
O=C(c1ccco1)N1CCC[C@@]2(CCN(c3cccc(-c4ccccc4)c3)C2)C1	-1.1%	6.0%	/
CCNC(=O)c1ccc2nc(-c3ccccc3)c(-c3ccccc3)nc2c1	/	/	-14.5%
O=C(/C=C/c1ccccc1)Nc1ncn[nH]1	4.6%	2.0%	/
O[C@@H](c1cc(C(F)(F)F)nc2c(Cl)cc(Cl)cc12)C1CCCCN1 (stereo not given in full)	-3.0%	-6.3%	/
SMILES	Cruzain inh Det	Cruzain inh noDet	Papain inh
Cc1ccc(C(=O)NNC(=O)CSc2nnc3c(n2)[nH]c2ccc(C)cc23)cc1	2.5%	?	/
O=C(c1ccco1)N1CCN(c2ncnc3c2[nH]c2ccc(Cl)cc23)CC1	14.1µM*	?	-9.6%
COc1cc(/C=N/NC(=O)CNC(=O)c2ccccc2)ccc1OC(=O)c1cccs1	-5.8%	-0.2%	/
CCOc1ccc(-c2cn3c(n2)sc2cc(C(=O)NCCC4=CCCCC4)ccc23)cc1	1.9%	-10.7%	/
COc1ccc(-c2cnnn2-c2ccc(NC(=O)/C=C/c3ccc(OC)c(OC)c3)cc2)cc1	3.55µM*	12.6µM*	-14.4%
COc1ccc(-c2nnc(NC(=O)c3ccc(S(=O)(=O)N4CCCc5ccccc54)cc3)o2)cc1	-0.5%	-23.3%	-3.5%
CCC1Oc2ccc(C)cc2N(CC(=O)NCc2ccc(F)cc2)C1=O (stereo not given)	0.4%	-6.9%	/
CCC(C)(C)C1CCc2c(sc(NC(=O)c3cccs3)c2C(N)=O)C1 (stereo not given)	-1.8%	?	/
CCCCn1cc2c(c1-c1ccccc1Br)c(=O)n(C)c(=O)n2C	-3.2%	5.6%	/
COC(=O)N[C@H](c1ccccc1)[C@@]1(C)C[C@@H]1[C@@H](C)C(=O)Nc1ccc2ccccc2c1	-1.5%	-1.1%	/
COc1ccccc1NC(=O)Cn1nnc(C(=O)NCc2cccs2)c1N	0.3%	-25.6%	/
C/C(=N/NC(=O)CSCc1ccc(Cl)cc1)c1cccc(NC(=O)c2ccccc2)c1	-3.7%	?	/
Cn1nc(-c2ccccc2)nc2c(=O)n(C)c(=O)nc1-2	/	/	-4.5%
FC(F)Sc1ccc(N=C2NN=C(c3ccc4c(c3)OCCO4)CS2)cc1	0.3%	3.16µM*	-12.3%
CCOC(=O)c1ccc(N2C(=O)c3[nH]nc(-c4ccc(C)cc4)c3C2c2ccc(O)cc2)cc1 (stereo not given)	-5.1%	?	/
COc1ccc(NS(=O)(=O)c2ccc(NS(=O)(=O)c3ccc4c(c3)OCCO4)cc2)cc1	-9.9%	1.7%	/
Cc1ccc(NC(=O)/C(=C/c2ccncc2)NC(=O)c2ccccc2)cc1	-4.1%	-8.0%	/
N#Cc1cc(-c2ccc(Cl)cc2)cn(Cc2c(Cl)cccc2Cl)c1=O	-0.1%	-23.1%	/
O=C(/C=C/c1ccc2c(c1)OCO2)Nc1ccc(-n2nncc2-c2ccccc2)cc1	/	/	14.1µM*
Nc1c(C(=O)NCCC2=CCCCC2)sc2ccc(S(=O)(=O)N3CCCCC3)cc12	3.55µM*	12.6µM*	-9.5%
CSc1ccc(CCNC(=O)c2cc(C)nc3c2c(C)nn3-c2ccccc2)cc1	-1.8%	0.6%	/
COc1ccc(NC(=O)C(NC(=O)/C=C\c2ccc3c(c2)OCO3)c2ccc(OC)cc2)cc1 (stereo not given)	-4.1%	?	/
COC(=O)Cn1c(=NC(=O)c2ccc(Cl)s2)sc2cc(C)ccc21	22.4µM*	20µM*	14.1µM*
CCOc1ccccc1N1Cc2ccccc2C1	4.7%	?	/
CC[C@@]12CCCN3CCc4c(n(c5ccccc45)C(=O)C1)[C@H]32	1.4%	2.1%	/
SMILES	Cruzain inh Det	Cruzain inh noDet	Papain inh
Cc1ccc(S(=O)(=O)c2nc(-c3ccco3)oc2NCC2CCCO2)cc1 (stereo not given)	11.2µM*	10µM*	-13.7%
COc1ccc(-c2nnc(CSc3nc4ccccc4c(=O)n3C)o2)cc1OC	-0.4%	?	/
CCCn1c2c(c(O)c(C(=O)NCc3ccccc3)c1=O)CCCC2	-3.1%	-0.7%	/
COc1ccc(C(=O)c2cn(Cc3ccccc3)c3ccccc3c2=O)cc1OC	-4.0%	-3.7%	/
C[C@]12CC[C@H]3c4ccc(O)cc4CC[C@@H]3[C@H]1CC[C@@H]2OC(=O)CCc1ccccc1	-6.0%	-13.0%	/
O=[N+]([O-])c1cc(S(=O)(=O)Nc2cccc(C(F)(F)F)c2)ccc1-n1nnc2ccccc21	3.98µM*	10µM*	28.2µM*
COC(=O)c1sccc1S(=O)(=O)N(CC(=O)Nc1c(C)cccc1C)c1ccc(C)c(C)c1	-3.9%	6.3%	/
O=c1cc(-c2ccccc2Cl)oc2c(NS(=O)(=O)c3cc(Cl)cc(Cl)c3O)ccc(O)c12	25.1µM*	4.7%	4.47µM*
COc1ccc(CCNC(=O)CN(c2ccc(C)cc2)S(=O)(=O)c2ccc(OC)cc2)cc1	-7.8%	3.3%	/
Cc1cccc2cc(CN(Cc3ccccc3)Cc3nnnn3Cc3ccccc3)c(=O)[nH]c12	/	/	-6.8%
CCOc1cc(CNC(=O)c2ccc3c(c2)nc2n3CCCCC2)ccc1OC	7.9%	-11.8%	/
CCc1cccc(CC)c1NC(=O)COC(=O)c1cccc(S(=O)(=O)N2CCc3ccccc3C2)c1	-5.7%	1.9%	/
COc1cc(NC(=O)COC(=O)c2ccccc2F)cc(OC)c1	-2.4%	4.3%	/
CCNc1nc(C#N)nc(NCC)n1	/	/	-7.8%
Cc1ccccc1CNC(=O)c1ccccc1NC(=O)c1nsc2ccccc12	-0.1%	12.6%	/
CCCCNc1nc(C)nc2c1nc(-c1ccccc1)n2CC1CCCN1CC (stereo not given)	-10.8%	-5.9%	/
